Measured values published in PubChem BioAssay AID686979 (National Center for Advancing Translational Sciences (NCATS), 2013).
“And” between values parts separate entries of the source, which are not always exact repeats. Identical values can stand only once. The whole screen tested about 420,000 compounds, of which about 50,000 (12%) were called active. Not shown: some 26% with an inconclusive outcome. Calls follow the shape of the dose curve; as a rule, active = well fitted inhibition curve with a large enough effect; inconclusive = small, poorly fitted or top-dose-only effect; inactive = flat fitted curve, though single readings scatter. Many of the other results were omitted from the sample, so actives are more common in it than they were.

Experiment: qHTS for Inhibitors of human tyrosyl-DNA phosphodiesterase 1 (TDP1): qHTS in cells in presence of CPT; also: nearly all actives have a fitted effect of over 55% in size
Conditions: chicken DT40 Tdp1-/-;hTDP1 cells + 20 nM CPT, ATP luminescence, 48 h; series mostly up to 46.2 µM; activity change, negative = growth inhibition: at the top concentration
In short: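 Cell growth measured by CellTiter-Glo luminescence after a minimum 48 h, 37 C compound exposure with 20 nM CPT in Tdp1-knockout DT40 cells stably expressing hTDP1, seeded 400/well; qHTS titration format.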
% is scaled to controls: 0 for no effect and ±100 for the full control effect; potency is read from the fitted curve at half-maximal effect.

Row | SMILES | activity change, negative = growth inhibition | Potency
1 | OC(COc1ccc(F)cc1Cl)CN1CCc2ccccc2C1 (stereo not given) |  | 20.6 µM (active)
2 | O=C(/C=C/c1cn(CC(O)CN2CCc3ccccc32)c2ccccc12)c1ccc(Br)cc1 (stereo not given) |  | 18.4 µM (active)
3 | COc1cccc(C=CC(=O)C=CC=Cc2ccccc2)c1 |  | 20.6 µM (active)
4 | CCc1cccc(C)c1NC(=O)COC(=O)CC1CCCC1 | 1.82% (inactive) | 
5 | CCOC(=O)CCNC(=O)N1CCCC(C(=O)c2ccccc2SC)C1 (stereo not given) | 1.59% (inactive) | 
6 | Cc1ccccc1NC(=O)C1CCCN(C(=O)NCc2ccccc2)C1 (stereo not given) | -21% (inactive) | 
7 | CCC1([N+](=O)[O-])COC(c2ccc(C)cc2)OC1 (stereo not given) | -10.3% (inactive) | 
8 | O=C(NC1CCCC1)C1CCN(C(=O)Nc2cccc(Cl)c2)CC1 | 0.714% (inactive) | 
9 | Cc1ccc(S(=O)(=O)NC(=O)c2cccc(C)c2)cc1 | 10.9% (inactive) | 
10 | COC(=O)Cc1ccc(NC(=S)NCc2ccccc2)cc1 | -1.18% (inactive) | 
11 | O=c1cc(CN2CCN(c3cccc(Cl)c3)CC2)c2cc3c(cc2o1)CCCC3 | -28.5% (inactive) | 
12 | C=CCN1C(=O)C(O)(CC(=O)c2ccc(Cl)cc2)c2ccccc21 (stereo not given) |  | 18.4 µM (active)
13 | CC(Sc1ncnc2c1cnn2-c1ccccc1)C(=O)Nc1ccc(N2CCOCC2)cc1 (stereo not given) | 4.76% (inactive) | 
14 | COc1cccc2c1cc1c(=O)n(CC(=O)N3CCN(c4cccc(Cl)c4)CC3)nc(C)n12 | -12.6% (inactive) | 
15 | NS(=O)(=O)c1ccc(NC(=S)N2CCCC2)cc1 | -3.82% (inactive) | 
16 | CN(C)c1ccc(CN2CCOc3ccc(CN4CCC(O)(c5cccnc5)CC4)cc3C2)cc1 | -11.9% [at 9.04 µM] (inactive) | 
17 | CCCNC(=O)c1cc(C2CCCCN2S(=O)(=O)c2ccc(C#N)cc2)on1 (stereo not given) | -6.93% (inactive) | 
18 | Cc1cccc(NC(=O)CN2CCN(CC(=O)NCC3(N4CCCCC4)CCCCC3)CC2)c1C | -16.1% (inactive) | 
19 | O=C(NC1CCCC1)C(c1ccc(Cl)cc1)N(C(=O)c1csnn1)C1CC1 (stereo not given) | -9.79% (inactive) | 
20 | O=C(NCCN1CCOCC1)c1cc(-c2cccs2)nc2ccccc12 | -6.74% (inactive) | 
21 | COc1ccccc1C(=O)NNC(=O)CCN1C(=O)/C(=C\c2ccccc2)SC1=S | 1.22% (inactive) | 
22 | COC(=O)CC(CC(=O)OC)n1cccc1 | 3.57% (inactive) | 
23 | CCOC(=O)c1cc(=O)c2ccc(OCc3ccccc3)cc2o1 | -0.489% (inactive) | 
24 | O=C(Nc1ccc(Br)cc1)c1cccc(NC(=O)C2C3CC4OC(=O)C2C4C3)c1 (stereo not given) | -28.6% (inactive) | 
25 | Cc1cccc(C)c1NC(=O)c1ccc(CN2CCc3ccccc3C2)cc1 |  | 20.6 µM (active)

Row | SMILES | activity change, negative = growth inhibition | Potency
26 | C=CCn1c(=O)c(C(=O)Nc2ncccc2O)c(O)c2ccccc21 | 20.6% (inactive) | 
27 | COc1ccc(-c2noc(CCC(=O)N(C)c3ccccc3C)n2)cc1 | -22.6% (inactive) | 
28 | COc1cccc(N2CCN(S(=O)(=O)c3ccc4c(c3)CCCN4C(C)=O)CC2)c1 | -26.4% (inactive) | 
29 | Cc1ccc(NC(=O)CCOc2ccccc2)cc1S(=O)(=O)Nc1ccccc1Cl | -1.11% (inactive) | 
30 | CC(=O)N1CCN(Cc2cc(=O)oc3cc(C)ccc23)CC1 | 0.374% (inactive) | 
31 | O=C(CC1Oc2ccccc2NC1=O)NCc1ccc(F)cc1 (stereo not given) | -23.2% (inactive) | 
32 | Cc1cc(OCC(=O)N2CCN(c3ncccn3)CC2)ccc1Cl | -26.2% (inactive) | 
33 | O=C1CC(C(=O)O)NC(=S)N1 (stereo not given) | 31.6% (inactive) | 
34 | O=C(COC(=O)c1ccccn1)Nc1cccc2ccccc12 | 1.49% (inactive) | 
35 | O=C(/C=C/c1ccc(Cl)cc1)N1CCN(c2ccccc2[N+](=O)[O-])CC1 | -6.66% (inactive) | 
36 | O=C(/C=C/c1ccccc1[N+](=O)[O-])NCC1CCCO1 (stereo not given) | -3.02% (inactive) | 
37 | C[C@@H]1CN([C@@H](C)CO)S(=O)(=O)c2ccc(C#Cc3cccc(F)c3)cc2O[C@H]1CN(C)S(=O)(=O)c1cn(C)cn1 |  | 18.4 µM (active)
38 | O=c1oc2ccccc2c(CNc2ccccc2)c1[N+](=O)[O-] | 3.02% (inactive) | 
39 | CCn1cc(CN2CCC(C(=O)Nc3cccc(-c4cccc(Cl)c4)c3)CC2)c(C)n1 |  | 13 µM (active)
40 | Cc1oc(-c2ccccc2F)nc1CS(=O)CC(=O)NCCN1CCCCC1C (stereo not given) | -11.7% (inactive) | 
41 | CN(C)S(=O)(=O)c1ccc(C(=O)NCCN=C2NS(=O)(=O)c3ccccc32)cc1 | -3.6% (inactive) | 
42 | Cc1c(NS(=O)(=O)c2cc(C(=O)NCCc3ccc(F)cc3)cc(Cl)c2Cl)c(=O)n(-c2ccccc2)n1C | -26% (inactive) | 
43 | CC(=O)Nc1ccc(NC(=O)CSc2nnc(C3CC3)n2-c2ccccc2)cc1 | -16.4% (inactive) | 
44 | CCOC(=O)c1c(S(=O)(=O)N2CCC(C(=O)NCc3ccccc3OC)CC2)c(C)n(C)c1C | -1.17% (inactive) | 
45 | Cc1c(C(=O)NCc2ccccc2)cnn1-c1ccccc1 | -16.4% (inactive) | 
46 | CCOc1ccc2ccccc2c1/C=N/NC(=O)c1c(C)cc(C)[nH]c1=O | 10.1% (inactive) | 
47 | O=C(O)CSCc1ccc(C(=O)O)o1 | -5.59% (inactive) | 
48 | CN(C(=O)CCN1C(=O)/C(=C/c2ccccc2F)SC1=S)C1CCS(=O)(=O)C1 (stereo not given) | -94.6% (inactive) | 
49 | Cc1c(C(=O)N/N=C/c2ccccc2)[nH]c2c([N+](=O)[O-])cccc12 |  | 0.651 µM (active)
50 | Cc1cc(S(=O)(=O)N2CCOCC2)ccc1OCC(=O)Nc1cccc(C(F)(F)F)c1 | -10.3% (inactive) | 

Row | SMILES | activity change, negative = growth inhibition | Potency
51 | CCOC(=O)Nc1ccc(S(=O)(=O)N(C)C(C)C)cc1 | -9.23% (inactive) | 
52 | COc1cccc(-c2ccc3c(c2)N(Cc2ccccc2OC)C(=O)C(C)S3)c1 (stereo not given) |  | 25.9 µM (active)
53 | COc1ccccc1CNC(=O)CCCn1c(=O)c2ccccc2n(CC(=O)Nc2ccc(C)cc2Cl)c1=O |  | 14.6 µM (active)
54 | CC(=O)Nc1ccc(NC(=O)COC(=O)c2ccccc2C(=O)c2ccccc2)cc1 | -29.4% (inactive) | 
55 | COCCN(CC(=O)Nc1ccccc1C)S(=O)(=O)c1ccc(S(=O)(=O)N2CCCC2)cc1 | -16.1% (inactive) | 
56 | Cn1cc(/C=C/c2nc3ccccc3c(=O)n2-c2cccc([N+](=O)[O-])c2)c2ccccc21 | -9.1% (inactive) | 
57 | CCOC(=O)c1cc(NC(=O)c2cccnc2)ccn1 | 1.21% (inactive) | 
58 | CC(C)Cc1nnc(NC(=O)CN2C(=O)NC3(CCCCC3)C2=O)s1 | -7.33% (inactive) | 
59 | CSc1ccc(/C=C2\NC(=O)NC2=O)cc1 | -13.4% (inactive) | 
60 | CC(=O)c1cnc(SCCN2C(=O)c3ccccc3C2=O)nc1C | -0.72% (inactive) | 
61 | CCCn1cc(S(=O)(=O)c2ccc(C)cc2)c(=O)c2cc(OCC)ccc21 | -18.5% (inactive) | 
62 | O=C(NCCC1CCCCN1S(=O)(=O)c1ccccc1)C(=O)NCC1CCCO1 (stereo not given) | 5.7% (inactive) | 
63 | CC(C)C(=O)Nc1c2c(nn1-c1ccccc1)CSC2 | -4.66% (inactive) | 
64 | Cc1c(CCC(=O)O)c(=O)oc2c(C)c(OCc3ccccc3Cl)ccc12 | 7.19% (inactive) | 
65 | O=C(O)CN1CCN(C(c2ccccc2)c2ccccc2)CC1 | -0.379% (inactive) | 
66 | CC(=O)Oc1c2c(c3c(c1CC=C(C)C)O[C@@]14C(=CC5CC1C(C)(C)OC4(C/C=C(\C)C(=O)O)C5=O)C3=O)OC(C)(CCC=C(C)C)C=C2 (stereo not given in full) |  | 2.91 µM (active)
67 | CCOC(=O)c1sc2nc(C)[nH]c(=O)c2c1C | 0.124% (inactive) | 
68 | Cc1ccc(NS(=O)(=O)c2ccc(N/N=C/c3ccccc3OCC(=O)O)c([N+](=O)[O-])c2)c(C)c1 | 1.01% (inactive) | 
69 | O=C(CSc1ccc(-c2ccc(Br)cc2)nn1)NCC1CCCO1 (stereo not given) | -19.8% (inactive) | 
70 | Cc1ccc(CNC(=O)CCNS(=O)(=O)c2ccc3c(c2)oc(=O)n3C)cc1 | -3.37% (inactive) | 
71 | COc1cccc(NC(=O)N2CCN(C(=O)c3nsc4ccccc34)CC2)c1 | 5.7% (inactive) | 
72 | S=c1ccc2ccccc2[nH]1 |  | 13 µM (active)
73 | O=C(c1cc2ccccc2o1)N1CCN(S(=O)(=O)c2ccc(Cl)s2)CC1 |  | 18.4 µM (active)
74 | Cc1ccc(-n2nc3c(=O)n(C(C)C(=O)NCc4ccc5c(c4)OCO5)nc(C)c3c2C)cc1 (stereo not given) |  | 18.4 µM (active)
75 | Cc1c(CCC(=O)O)c(=O)oc2cc(OCc3ccc(Br)cc3)ccc12 | -1.89% (inactive) | 

Row | SMILES | activity change, negative = growth inhibition | Potency
76 | COc1cc(C2CC(=O)c3cnc(NC(C)=O)nc3C2)cc(OC)c1OC (stereo not given) | -14.6% (inactive) | 
77 | Cc1ccc(N2CCN(c3ccc([N+](=O)[O-])cn3)CC2)c(C)c1 | -24.7% (inactive) | 
78 | CC1CCC2(CC1)NC(=O)N(CC(=O)c1ccc3c(c1)OCO3)C2=O (stereo not given) | 4.95% (inactive) | 
79 | CCc1nn(CC(=O)NCC(C)c2ccccc2)c(=O)c2cc3occc3n12 (stereo not given) | -15.7% (inactive) | 
80 | CCOC(=O)C1CCCN(C(=O)c2cccc3ccccc23)CC1 (stereo not given) | 5.97% (inactive) | 
81 | Cn1cc(CNC(=O)c2ccc(OC3CCN(Cc4ccccn4)CC3)cc2)cn1 | -22.6% (inactive) | 
82 | O=C(COC(=O)c1ccc(F)cc1)NCCCc1ccccc1 | -10.9% (inactive) | 
83 | CC(=O)c1ccc(-c2nnc(CCC(=O)N(C)Cc3cnc4ccccn34)o2)s1 | 0.834% (inactive) | 
84 | Cc1cc(N/N=C/c2ccccc2F)c2ccccc2n1 | 1.17% (inactive) | 
85 | COC(=O)CC1=NN(c2ccccc2)C(=O)C1 | 6.54% (inactive) | 
86 | CCC(C)[C@H]1COCCS(=O)(=O)N1Cc1ccc(C)cc1 (stereo not given in full) | -18.2% (inactive) | 
87 | CCOC(=O)CSC1=C(C#N)C(c2sccc2C)CC(=O)N1 (stereo not given) |  | 3.55 µM (active)
88 | O=C(CC1C(=O)N(c2ccccc2)C(=O)N1CCc1cccs1)Nc1ccc(F)cc1 (stereo not given) | -4.18% (inactive) | 
89 | Cc1ccc(CN2CCN(c3ncccn3)CC2)c(C)c1 | 27.8% (inactive) | 
90 | Cc1ccc(NC(=O)c2sccc2C)cc1[N+](=O)[O-] | 5.4% (inactive) | 
91 | Cc1ccc2cccc(NC(=O)C(C)Oc3ccc(C)c(C)c3)c2n1 (stereo not given) |  | 20.6 µM (active)
92 | Cc1ccc(S(=O)(=O)N(Cc2cc3ccccc3[nH]c2=O)CC2CCCO2)cc1 (stereo not given) | -17.1% (inactive) | 
93 | O=C(c1cccc(-n2cccc2)c1)N1CCN(S(=O)(=O)c2ccc(F)cc2)CC1 | -14.8% (inactive) | 
94 | COc1cc(NC(=S)N2CCCC(C)C2)cc(OC)c1OC (stereo not given) | -22.1% (inactive) | 
95 | COc1ccc(Nc2ncc(C(=O)N3CCN(c4ccccc4OC)CC3)c3ccccc23)cc1 |  | 29.1 µM (active) and 13 µM (active)
96 | CC(C(=O)Nc1ccc(F)c(F)c1F)N1CCCCCC1 (stereo not given) | -23.8% (inactive) | 
97 | CCN(CC)S(=O)(=O)c1ccc2c(c1)nc(CN(C)C(=O)Nc1ccc(Cl)cc1)n2C |  | 18.4 µM (active)
98 | CCOC(=O)c1ccc(NC(=O)Cn2cc(S(=O)(=O)Cc3ccccc3F)c3ccccc32)cc1 | -26.9% (inactive) | 
99 | O=C(NCc1ccc(Cl)cc1)NCc1ccc(Cl)cc1 | -7.05% (inactive) | 
100 | Cc1noc(C)c1NC(=O)Nc1cccc2c1O[C@H](CN(C)C(=O)Nc1ccccc1)[C@@H](C)CN([C@H](C)CO)C2=O | -1.98% (inactive) | 
